{
  "source": "PubChem BioAssay (NCI)",
  "note": "The panel holds about 83,000 compounds, 20% with a hit somewhere; the sample as a whole holds those more often.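 Negative percent growth values reflect cell death: -40 means 40% of the cells present at the start died, and -100 means all died.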 A number with no mark means an inactive call. The source made the active and inactive calls. The calls were made as follows: active = growth percent below 10; inactive = the rest.",
  "data": [
    {"tested_on": "MCF7 breast", "assay": "NCI-60 one-dose screen, 48 h (100 = growth as untreated, 0 = no growth, -100 = all killed)", "conditions": "10 µM unless noted", "values": [
      {"smiles": "CCOc1cccc(/C(N)=N/C(N)=N/c2nc3ccccc3s2)c1", "growth": "72.6%"},
      {"smiles": "Cc1ccc2c(n1)C(=O)C(Cl)=C(Nc1cc(C(F)(F)F)cc(C(F)(F)F)c1)C2=O", "growth": "-24.9% (active)"},
      {"smiles": "CC(C)(C)OC(=O)NCc1ccc(CNc2c([N+](=O)[O-])cnc3ccccc23)cc1", "growth": "40.6%"},
      {"smiles": "C#CCOc1cccc(-c2nc(N)nc(Nc3ccccc3SSc3ccccc3Nc3nc(N)nc(-c4cccc(OCC#C)c4)n3)n2)c1", "growth": "61.2%"},
      {"smiles": "CN1CCN(c2ccc(Nc3nc(NCCNS(=O)(=O)c4ccccc4)c4sccc4n3)cc2)CC1", "growth": "92.1%"},
      {"smiles": "C=C(C=O)[C@@H]1CC[C@]2(C(=O)O)CC[C@]3(C)C(CC[C@@H]4[C@@](C)(CCC#N)[C@H](C(=C)C=O)CC[C@]43C)[C@@H]12", "note": "(some centres undefined)", "growth": "14.3%"},
      {"smiles": "O=C(CSc1nc2ccccc2c(=O)n1-c1ccccc1)N/N=C/c1ccc(Oc2ccc(Br)cc2)cc1", "growth": "68.9%"},
      {"smiles": "CC(C)C(/C=C/c1[nH]ncc1-c1cc(Cl)ccc1O)N1CCOCC1", "note": "(centres undefined)", "growth": "76.8%"},
      {"smiles": "N#Cc1c(-c2cccs2)cc(-c2cnccn2)nc1SCC(=O)N/N=C/c1ccc(Cl)cc1", "growth": "84.6%"},
      {"smiles": "CN1CCN(c2ccc(Nc3nc(NCCCNS(=O)(=O)c4ccc(Cl)cc4)c4sccc4n3)cc2)CC1", "growth": "20%"},
      {"smiles": "O=C1[C@@H]2Cc3c([nH]c4ccccc34)[C@H](c3ccc(Br)cc3)N2C(=O)CN1C1CCN(Cc2c(Cl)cccc2Cl)CC1", "growth": "68.3%"},
      {"smiles": "COc1ccc(NC(=O)CCCCCCNC(=O)C(O)(O)C(F)(F)F)cc1", "growth": "38.4%"},
      {"smiles": "CCCCSC1=C(Cl)CN(c2ccc(Cl)cc2)C1=O", "growth": "26.2%"},
      {"smiles": "CN(C)CCCOc1ccc(C(=C(c2ccccc2)C2CCCC2)c2ccc(OCCCN(C)C)cc2)cc1", "growth": "-65.8% (active)"},
      {"smiles": "CN1CCN(c2ccc(Nc3nc(NCCCNS(=O)(=O)c4cccc5ccccc45)c4sccc4n3)cc2)CC1", "growth": "-20.9% (active)"},
      {"smiles": "CCN(CC)c1ccc(/C=N/NC(=O)c2ccc(S(N)(=O)=O)cc2)cc1", "growth": "7.83% (active)"},
      {"smiles": "C#C[C@]1(O)CC[C@H]2[C@@H]3CC=C4c5sc(Nc6cc(C)cc(C)c6)nc5CC[C@]4(C)[C@H]3CC[C@@]21C", "growth": "-52.5% (active)"},
      {"smiles": "CN(C)c1ccc(-c2cc(-c3c[nH]c4ccccc34)nc(N)c2C#N)cc1", "growth": "28%"},
      {"smiles": "C#C[C@]1(O)CC[C@H]2[C@@H]3CC=C4c5sc(Nc6cc(Cl)ccc6OC)nc5CC[C@]4(C)[C@H]3CC[C@@]21C", "growth": "-15.1% (active)"},
      {"smiles": "Cc1cc(=O)[nH]c(O)c1C#N", "growth": "99.9%"},
      {"smiles": "Cc1ccc(C(=O)CSc2nc3ccccc3c(=O)n2C)cc1", "growth": "78.3%"},
      {"smiles": "O=C(NCCNc1cc(-c2cn(-c3ccccc3)nc2-c2cccc(O)c2)ccn1)Nc1cc(C(F)(F)F)cc(C(F)(F)F)c1", "growth": "87.2%"},
      {"smiles": "N/C(=N\\C(N)=N\\c1nc2ccccc2s1)c1ccc(Cl)cc1", "growth": "69.3%"},
      {"smiles": "C#CCN(C)CCCOc1ccc(NCc2ccc(/C=C/C(=O)NO)cc2)cc1Cl", "growth": "10.4%"},
      {"smiles": "C#CCOc1ccccc1/C=N/Nc1nc(-c2ccc(Cl)cc2)cs1", "growth": "77.5%"},
      {"smiles": "O=S(=O)(NCCCNc1nccc(-c2[nH]c(-c3ccccc3)nc2-c2ccc(F)c(O)c2)n1)c1cccc(F)c1", "growth": "78.3%"},
      {"smiles": "O=C(CSc1nc2ccccc2c(=O)n1CCc1ccccc1)Nc1ccc(S(=O)(=O)Nc2ccc(Cl)nn2)cc1", "growth": "79.7%"},
      {"smiles": "Nc1nc(=O)n([C@H]2C[C@H](O)[C@@H](CO)O2)cc1C=O", "growth": "96.1%"},
      {"smiles": "O=C(Nc1ccc(Cl)c(C(F)(F)F)c1)Nc1ccc2c(ccn2C(=O)c2cccc(F)c2)c1", "growth": "12.9%"},
      {"smiles": "CCN1CCN(c2ccc(NC(=O)Nc3ccc4c(ccn4-c4ccnc(C(=O)NC)c4)c3)cc2C(F)(F)F)CC1", "growth": "5.65% (active)"},
      {"smiles": "O=C(CCCCCCN1CC(=O)N2[C@@H](c3ccccc3Br)c3[nH]c4ccccc4c3C[C@H]2C1=O)NO", "growth": "21.4%"},
      {"smiles": "COc1ccc2[nH]cc(-c3nc(N)nnc3-c3cn(C)c4ccc(Br)cc34)c2c1", "growth": "12.2%"},
      {"smiles": "C#Cc1nc(/C=C\\CCCCCCC(=O)NO)cs1", "growth": "35.2%"},
      {"smiles": "CC(=O)OC[C@]12CC[C@@H](C(=O)/C=C/c3cccnc3)[C@@H]1[C@H]1CC[C@@H]3[C@@]4(C)CC[C@H](OC(C)=O)C(C)(C)[C@@H]4CC[C@@]3(C)[C@]1(C)CC2", "growth": "-26.8% (active)"}
    ]}
  ]
}
